Cy5 interf NS3h: Cy5 fluorescence interference, HCV helicase counter-screen | Cy5-dT15 DNA with NS3h; actives lie on both sides; signal over control mean, under 1 quenches | fluorescence interference ratio at 100 µM | 16,000 tested, 6% active | AID 720488;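 active = compound fluorescence over control fluorescence at most 0.8, a quencher, or at least a set upper limit, an enhancer; inactive = ratio between 0.8 and the set upper limit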
HCV NS3h FP: hepatitis C NS3 helicase inhibition, primary screen. NS3h Cy5-dT15 DNA binding, fluorescence polarization. inhibition, % at 100 µM. 16,000 tested, 1.6% active. AID 687043;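 active = inhibition above the average over every tested compound plus 3 SD, cut at about 40% in these data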
Active calls of the source: *. Sampled rows, rich in hits. Any-hit rate of the full collection: about 6.9%.

Screening COc1ccc(CN2CCN(Cc3ccc(C)cc3)CC2)cc1OC returned Cy5 interf NS3h 1 and HCV NS3h FP -9.
`CC1CCCN(C(=O)Cc2ccc(Cl)cc2)C1` (stereo not given) gave Cy5 interf NS3h 1 and HCV NS3h FP 2.
COc1ccc(CN2C(=O)NC(=O)/C(=C\C=C\c3ccco3)C2=O)cc1 was read as Cy5 interf NS3h 0.9 and HCV NS3h FP 19.
CCOC(=O)C1=C(C)NC(=O)NC1c1ccc(OC)cc1OC (stereo not given) was read as Cy5 interf NS3h 0.96 and HCV NS3h FP 1.
Screening O=c1nc2s/c(=C\c3cn(-c4ccccc4)nc3-c3cccc([N+](=O)[O-])c3)c(=O)n2nc1Cc1ccccc1 returned Cy5 interf NS3h 0.96 and HCV NS3h FP 8.
Screening CCOc1ccc(NC(=O)CSc2nnc(-c3ccc(OC)cc3)o2)cc1 returned Cy5 interf NS3h 0.74* and HCV NS3h FP 20.
`CCOc1ccc(/C=C2\C(=O)NC(=S)N(c3ccc(C)cc3)C2=O)cc1Cl` gave Cy5 interf NS3h 0.9 and HCV NS3h FP 6.
`Cc1cc(Nc2ccccc2)n(C(=O)c2ccc([N+](=O)[O-])cc2)n1` gave Cy5 interf NS3h 0.74* and HCV NS3h FP 10.
Screening Cc1cc(=O)n2ccc(CN(C)C)c(O)c2n1 returned Cy5 interf NS3h 0.62* and HCV NS3h FP 5.
CC(C)N(Cc1ccccc1)C(=O)CCCOc1ccc(Cl)cc1Cl was read as Cy5 interf NS3h 1 and HCV NS3h FP 9.
For O=C1/C(=C/c2cccs2)SC(=S)N1c1ccc(F)cc1 the results were Cy5 interf NS3h 0.92 and HCV NS3h FP -4.
`CN1C(=O)/C(=C\c2cn(Cc3ccc(F)cc3)c3ccccc23)SC1=S` gave Cy5 interf NS3h 1 and HCV NS3h FP 15.
For Cc1ccc(NC2CC(C)Nc3cc(C)ccc32)cc1 (stereo not given) the results were Cy5 interf NS3h 0.89 and HCV NS3h FP 10.
For COCCNC(=O)Nc1ccc2nccnc2c1 the results were Cy5 interf NS3h 1 and HCV NS3h FP 3.
`Cc1cccc(N=C2NC(=O)/C(=C\c3ccc(Br)cc3)S2)c1C` gave Cy5 interf NS3h 1.2 and HCV NS3h FP 10.
For CCC1=NN2C(=N)/C(=C/c3ccc(-c4ccc([N+](=O)[O-])cc4OC)o3)C(=O)N=C2S1 the results were Cy5 interf NS3h 1.2* and HCV NS3h FP 9.
For O=C(NC(CO)C(O)c1ccc([N+](=O)[O-])cc1)c1ccc2ccccc2n1 (stereo not given) the results were Cy5 interf NS3h 0.62* and HCV NS3h FP 0.
For CN1CCN(c2ccc(/C=C3\Sc4ccccc4C3=O)cc2[N+](=O)[O-])CC1 the results were Cy5 interf NS3h 0.79* and HCV NS3h FP -3.
Screening Cc1nc(N=C(N)NC(=O)c2ccccc2N)nc2ccccc12 returned Cy5 interf NS3h 1.2* and HCV NS3h FP 17.
Cc1ccc(N2NC(=O)/C(=C/c3cccc(Br)c3)C2=O)cc1 was read as Cy5 interf NS3h 0.79* and HCV NS3h FP 23.
Cc1ccc(CNC(=O)C(=O)Nc2ccc(C)c(C)c2)cc1 was read as Cy5 interf NS3h 1 and HCV NS3h FP 11.
Screening Cc1ccc(C(=O)NCCC(C)C)cc1[N+](=O)[O-] returned Cy5 interf NS3h 0.95 and HCV NS3h FP 1.
Screening Cn1cnc2cc(Nc3nnc(-c4ccccc4)c4ccccc34)ccc21 returned Cy5 interf NS3h 1 and HCV NS3h FP -4.
CCC1CCCCN1C(=O)c1cnn2c(C(F)(F)F)cc(-c3ccc(C)cc3)nc12 (stereo not given) was read as Cy5 interf NS3h 1.1 and HCV NS3h FP 17.
For Cc1ccc2cccc(OC(=O)c3ccc(Br)o3)c2n1 the results were Cy5 interf NS3h 1 and HCV NS3h FP 1.
`O=C(NC(=S)Nc1nc(-c2ccccc2)cs1)c1ccc(Cl)cc1` gave Cy5 interf NS3h 1 and HCV NS3h FP 8.
Nc1ccc(Nc2nc(-c3ccc(Br)cc3)cs2)cc1 was read as Cy5 interf NS3h 0.78* and HCV NS3h FP 5.
Screening COc1ccc(OC)c(NC(=O)c2ccc(N(C)S(=O)(=O)c3ccccc3)cc2)c1 returned Cy5 interf NS3h 0.89 and HCV NS3h FP 11.
`O=C(NCC1CCCO1)C(=O)Nc1ccccc1F` (stereo not given) gave Cy5 interf NS3h 0.99 and HCV NS3h FP 2.
O=C(Nc1cccc2ccccc12)c1ccc(S(=O)(=O)N2CCOCC2)cc1 was read as Cy5 interf NS3h 0.97 and HCV NS3h FP 11.
For O=C1CCC(C23CC4CC(CC(C4)C2)C3)=NN1 the results were Cy5 interf NS3h 0.92 and HCV NS3h FP -6.
Screening CCc1ccc(S(=O)(=O)Nc2cc(-c3c(O)ccc4ccccc34)c(O)c3ccccc23)cc1 returned Cy5 interf NS3h 0.78* and HCV NS3h FP 9.
Screening C=C(C)C(=O)Oc1ccc(N2C(=O)CCC2=O)cc1 returned Cy5 interf NS3h 1.1 and HCV NS3h FP 4.
Screening O=C(CSc1nnc(-c2ccc(Br)cc2)o1)NCc1ccccc1 returned Cy5 interf NS3h 1 and HCV NS3h FP 9.
COc1ccc(C(=O)Nc2ccc(C(N)=O)cc2)cc1[N+](=O)[O-] was read as Cy5 interf NS3h 0.78* and HCV NS3h FP -2.
`Cc1cc([N+](=O)[O-])ccc1-c1ccc(C(=O)Nc2ccc(Cl)cn2)o1` gave Cy5 interf NS3h 0.77* and HCV NS3h FP -14.
`CCOc1ccc(C(=O)Nc2ccc(NC(=O)c3cccc(Cl)c3)cc2)cc1` gave Cy5 interf NS3h 1 and HCV NS3h FP 7.
`COc1ccc(NC(=O)c2ccccc2[N+](=O)[O-])c(OC)c1` gave Cy5 interf NS3h 1 and HCV NS3h FP -18.
Screening O=C(Cc1ccc(F)cc1)NCc1ccccc1 returned Cy5 interf NS3h 0.59* and HCV NS3h FP 3.
`Cc1cc2c(cc1Br)NC(=O)C2=O` gave Cy5 interf NS3h 0.76* and HCV NS3h FP 15.
`O=C1N/C(=N/N=C\c2ccccc2O)SC1Cc1ccc(Br)cc1` (stereo not given) gave Cy5 interf NS3h 1.1 and HCV NS3h FP 52*.
O=[N+]([O-])c1cc(NS(=O)(=O)Cc2ccccc2)ccc1F was read as Cy5 interf NS3h 0.63* and HCV NS3h FP -2.
`CCCCOc1ccc(C(=O)O/N=C(\c2ccncc2)c2ccc([N+](=O)[O-])cc2)cc1` gave Cy5 interf NS3h 0.75* and HCV NS3h FP 10.
`Nc1sc2c(c1C(=O)Nc1ccc(Br)cc1)CCCC2` gave Cy5 interf NS3h 1 and HCV NS3h FP 6.
Screening COc1ccc(N2C(=O)C=C(Nc3ccccc3)C2=O)cc1 returned Cy5 interf NS3h 0.87 and HCV NS3h FP 15.
CC(NC(c1ccccc1)(c1ccccc1)c1ccccc1)C(=O)O (stereo not given) was read as Cy5 interf NS3h 0.61* and HCV NS3h FP -2.
O=C(c1ccc(Br)cc1)N1CCN(c2ccc(Cl)cc2[N+](=O)[O-])CC1 was read as Cy5 interf NS3h 1 and HCV NS3h FP 6.
Screening O=C(/C=C/c1ccc(F)cc1)Nc1cccc(Br)c1 returned Cy5 interf NS3h 1 and HCV NS3h FP 20.
Screening COc1ccc(C2CC(C(F)(F)F)n3nc(C(=O)Nc4cccc(Cl)c4Cl)c(Cl)c3N2)cc1 (stereo not given) returned Cy5 interf NS3h 0.98 and HCV NS3h FP 14.
Screening Cc1nc2ccccc2n1C(=O)c1cc(Cl)ccc1Cl returned Cy5 interf NS3h 1 and HCV NS3h FP 23.
For O=C(COc1ccc2c3c(c(=O)oc2c1)CCC3)c1ccc(F)cc1 the results were Cy5 interf NS3h 1.1 and HCV NS3h FP 3.
Screening CC(=O)Nc1ccc(OC(=O)c2c(F)cccc2F)cc1 returned Cy5 interf NS3h 0.95 and HCV NS3h FP 4.
